From PubChem BioAssay
GRIN3A LBD mod = modulates the human NR3A ligand-binding domain | Tm shift relative to glycine control, % at 25 µM | 2.5% of 340,000 active | NR3A LBD differential scanning fluorimetry, Tm shift; 0% = protein alone, 100% = glycine-bound protein;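 active means melting temperature shift of at least 10% of the positive control shift, at one fixed dose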
rCAG binder = binds r(CAG) RNA repeats; r(CAG) RNA repeat, TO-PRO-1 dye displacement fluorescence; inhibition, % at 3 µM; 1.3% of 370,000 active; AID 651821;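 active means inhibition above the plate cutoff, the mean of all test compounds on that plate plus 3 SD, cut at about 35% in these data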;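 further: 0% = DMSO alone and 100% = 100 µM mitoxantrone as full dye displacement; higher means more dye released from RNA so lower well fluorescence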
KLK7 zymogen act = proKLK7 (human) activation, primary screen; purified proKLK7, EDANS-DABCYL substrate fluorescence; 100% is mature enzyme control, 0% vehicle; 0.9% of 370,000 active; P49862; activation, % at 7 µM;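 active means activation above the mean of all tested compounds plus 3 SD, computed per campaign excluding outliers beyond control limits, cut at about 13% in these data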
ADAM10 inh = ADAM10 inhibition, QFRET primary screen; O14672; recombinant ADAM10, EDANS/DABCYL FRET peptide cleavage, 3 h; inhibition, % at 7 µM; 0.62% of 370,000 active;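 active means inhibition above a per-campaign cutoff equal to the mean of compounds falling between control-based bounds plus 3 SD, cut at about 20% in these data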;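 further: 0% = DMSO wells while the 100% control is not disclosed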
ADAM17 inh = inhibitors of human ADAM17; P78536; recombinant ADAM17, EDANS/DABCYL FRET peptide cleavage; inhibition, % at 6.95 µM; 0.83% of 370,000 active;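 active means inhibition above the mean of compounds lying between control limits plus 3 SD, set per campaign, cut at about 8.5% in these data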;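 further: 0% = DMSO-only wells as the low control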
AHR act = activates the human aryl hydrocarbon receptor. P35869. AHR-responsive luciferase reporter cells, luminescence. activation, % at 5 µM. 2.5% of 320,000 active; in the data active means activation above about 47%;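 further: 0% = vehicle wells and 100% = reference agonist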
AHR act confirm = human AHR activation, confirmation. shares compounds with AHR act. human cells, AHR-responsive luciferase reporter, luminescence. activation, % at 9 µM. 87% of 2,300 active; in the data active means activation above about 49%;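 further: HepG2 hepatoma cells carrying a DRE-driven firefly luciferase reporter; 0% = vehicle wells and 100% = reference agonist wells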
PXR counter = PXR activation, counter-screen for AHR activators | AID 434939 | shares compounds with AHR act | cell-based PXR reporter, luciferase luminescence | activation, % at 11.6 µM | 88% of 2,300 active; in the data active means activation above about 11%;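 further: human hepatoma DPX-2 cells expressing full-length human PXR; 0% = DMSO and 100% = reference agonist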
Target sequence (O75469 whole entry, looked up): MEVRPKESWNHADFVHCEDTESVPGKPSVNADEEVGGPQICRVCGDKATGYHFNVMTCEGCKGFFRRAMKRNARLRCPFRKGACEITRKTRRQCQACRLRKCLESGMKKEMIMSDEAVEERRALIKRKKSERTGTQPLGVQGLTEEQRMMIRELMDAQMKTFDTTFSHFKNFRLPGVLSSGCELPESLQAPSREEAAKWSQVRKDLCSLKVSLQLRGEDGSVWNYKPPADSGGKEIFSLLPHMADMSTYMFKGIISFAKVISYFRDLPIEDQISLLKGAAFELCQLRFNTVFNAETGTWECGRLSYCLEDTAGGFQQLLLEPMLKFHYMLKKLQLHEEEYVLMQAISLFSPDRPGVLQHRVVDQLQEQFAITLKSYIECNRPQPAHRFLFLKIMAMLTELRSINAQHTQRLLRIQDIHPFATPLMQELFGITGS
The depositor's hits bear a star; i = inactive; x = not tested or not shown. Compounds with a hit are over-represented: about 7% of the library has one in this group of screens.

SMILES | GRIN3A LBD mod | rCAG binder | KLK7 zymogen act | ADAM10 inh | ADAM17 inh | AHR act | AHR act confirm | PXR counter
OCCNC(=S)Nc1ccc2nsnc2c1 | 5 | 5 | 4 | -13 | -5 | 4 | x | x
CCCC(=O)OC12CCCN(C1)/C(=C/c1ccc(C#N)cc1)C2 (stereo not given) | x | 4 | 0 | -15 | -3 | x | x | x
C=CCCC1CN(Cc2ccc(OC)cc2)S(=O)(=O)c2c(cccc2N2CCCCC2)O1 (stereo not given) | x | 2 | 0 | -21 | -1 | x | x | x
CCOC(=O)c1c(C)[nH]c(=S)c(C#N)c1-c1ccc(OC)cc1 | 1 | 6 | 0 | -2 | -2 | -7 | x | x
Cc1cc(C)c2sc(NNC(=O)C3COc4ccccc4O3)nc2c1 (stereo not given) | -1 | 9 | 0 | 0 | -1 | 103* | 69* | 25*
C(=N\Nc1nc2ccccc2s1)/c1ccccn1 | -2 | 2 | 1 | 7 | -1 | 27 | x | x
COc1cc(-c2nc(-c3ccccc3)c(-c3ccc(F)cc3)[nH]2)cc2c1OCO2 | 9 | 8 | -5 | -67 | -26 | 116* | 84* | 66*
CCC(=O)Nc1nc(C)c(-c2csc(Nc3ccc(C(=O)O)cc3)n2)s1 | 2 | 10 | 1 | -14 | -10 | x | x | x
Cc1ccc(NCC(=O)N/N=C/c2c[nH]c3ccccc23)cc1 | 24* | 13 | 0 | 7 | -1 | 158* | 111* | 19*
Cc1nc(C)c(-c2csc(Nc3ccc(N)cc3)n2)s1 | -3 | 15 | 0 | -4 | -2 | 127* | 22 | 19*
CCOCCc1nnc(NC(=O)c2cc(OC)c(OC)cc2[N+](=O)[O-])s1 | 0 | 8 | 0 | 14 | 0 | 0 | x | x
CN(C(=O)/C=C/c1ccc2c(c1)OCO2)c1ccccc1 | -1 | 1 | 0 | -8 | -1 | 97* | 79* | 114*
Cn1c(=N)n(CC(=O)c2ccccc2)c2ccccc21 | -3 | 5 | -1 | -1 | -5 | 40 | x | x
Clc1nc2ccccc2cc1/C=N/Nc1nc2ccccc2[nH]1 | -14 | 11 | 0 | 18 | 0 | 83* | 73* | 21*
S=c1[nH]c(-c2ccccc2)cn1/N=C/c1cccnc1 | -4 | -2 | 0 | -16 | -8 | 82* | 102* | 17*
Nc1ccccc1Sc1ccccc1[N+](=O)[O-] | -1 | -1 | 0 | 5 | 4 | 11 | x | x
O=C(Nc1cccc(S(=O)(=O)N2CCCCCC2)c1)c1ccc2c(c1)OCO2 | -3 | 9 | -1 | 13 | 5 | 82* | 62* | 164*
CC(=O)NCCNc1nc2cc(-c3cnn(CCC(C)C)c3)sc2c(=O)n1C | x | -2 | 0 | -27 | -5 | x | x | x
CCCCOCCCNC(=O)C[C@@H]1C[C@@]2(C(=O)OC)CCCCC=C2N(Cc2ccccc2)C1=O | x | -2 | 0 | 0 | 0 | x | x | x
COc1cc2c3c(c1)C1(C(=O)N3C(C)(C)C=C2C)C(C#N)=C(N)Oc2cc(O)ccc21 (stereo not given) | -22 | 3 | 0 | 15 | 2 | 93* | 39 | 2
CCOc1ccccc1/C=N/Nc1ccccc1[N+](=O)[O-] | 5 | -2 | -1 | -4 | -4 | 14 | x | x
N#CC1=C(N)Oc2cc(O)c(C=Nc3ccccc3)cc2C1c1ccccc1 (stereo not given) | -4 | 4 | -32 | -53 | -16 | 3 | x | x
Oc1[nH]c2ccc(Br)cc2c1N=NC(=S)NCC1CCCO1 (stereo not given) | -5 | 6 | 0 | 2 | -2 | 104* | 72* | 23*
Cc1ccccc1C1CCC2(CC1)CCN(CC[C@@H](O)c1ccccc1)C2=O (stereo not given in full) | x | x | x | 11 | 1 | x | x | x
COCC(=O)N[C@@H]1C[C@@H]2O[C@H](CO)CC[C@@H]2O[C@@H]1CCc1ccc(-c2ccccc2)cc1 | x | 1 | 0 | -11 | -4 | x | x | x
SMILES | GRIN3A LBD mod | rCAG binder | KLK7 zymogen act | ADAM10 inh | ADAM17 inh | AHR act | AHR act confirm | PXR counter
Clc1ccc2[nH]c3c(NCCCN4CCOCC4)ncnc3c2c1 | 2 | 7 | 0 | -101 | -41 | 82* | 40 | 37*
N/C(=N\c1nc2ccccc2o1)NC(=O)c1ccc(F)cc1 | -2 | -1 | 0 | -10 | -3 | 83* | 145* | 30*
Clc1cccc(/C(Cc2nc3ccccc3[nH]2)=N\Nc2ccccc2)c1 | 13* | 12 | 0 | -11 | -1 | 102* | 96* | 43*
O=C(NCCc1csc(-c2ccccc2)n1)c1ccc(Br)o1 | 2 | 0 | 0 | -10 | 4 | 19 | x | x
Cc1cccc(C)c1OCc1nc2ccccc2c(=O)n1/N=C/c1c[nH]c2ccccc12 | 31* | 18 | -3 | -1 | 3 | 102* | 32 | 112*
NNC(=O)c1cc(-c2ccc(O)cc2)nc2ccc(Br)cc12 | 11* | 22 | 0 | -2 | 3 | 81* | 40 | 6
O=C(Nc1cccc(S(=O)(=O)N2CCCC2)c1)c1ccc2c(c1)OCO2 | -2 | -2 | 0 | -2 | -1 | 88* | 64* | 209*
C=C(C)CNC(=S)N/N=C(\C)c1ccc(-n2ccnc2)cc1 | -1 | -4 | 0 | 6 | -5 | 94* | 98* | 36*
Cc1cccc(-c2cccc3c4c([nH]c23)[C@@H]2C[C@H](N(C)C(=O)c3ccco3)[C@H]([C@H](C)O)CN2CC4)c1 | x | 3 | -1 | -29 | -9 | x | x | x
COC(=O)[C@]12C[C@H](CC(=O)N3CCSCC3)C(=O)N(Cc3ccc4c(c3)OCO4)C1=C[C@H](C(C)C)O[C@@H]2C1CC1 | x | 4 | 0 | -1 | -9 | x | x | x
Cc1cccc(NC(=O)c2cnc3scc(C)n3c2=O)c1 | 0 | 2 | 0 | -7 | -1 | 79* | 96* | 57*
CSc1ccc(C2Nc3ccccc3-c3cc(C)nn32)cc1 (stereo not given) | -12 | 6 | 2 | -191 | -39 | 101* | 100* | 29*
CC(C)c1ccc(NC(=O)O[C@H]2CC[C@@]34CCCN3C(=O)CCC[C@H]4[C@H]2C)cc1 | x | x | x | 11 | 2 | x | x | x
C[C@H](CO)N1C[C@H](C)[C@@H](CN(C)S(=O)(=O)c2ccc(F)cc2)Oc2cc(Br)ccc2S1(=O)=O | x | 6 | 0 | 8 | 2 | x | x | x
CCOC(=O)CCCCCN(Cc1ccccc1)S(=O)(=O)c1ccc([N+](=O)[O-])cc1 | -1 | 3 | 1 | 2 | 0 | 92* | 2 | 27*
O=[N+]([O-])c1cccn2cc(-c3ccc(Br)cc3)nc12 | 4 | 10 | -1 | -12 | -7 | 107* | 214* | 17*
Cc1cc(C)nc(N/N=C/C2=C(N3CCOCC3)C(=C\c3ccc(Cl)cc3)/CC2)n1 | -6 | 19 | 0 | -32 | -8 | 90* | 126* | 12*
